Assay results taken from paper PMC9911399, “Two distinct binding modes provide the RNA-binding protein RbFox with extraordinary sequence specificity”.
Substitutions are numbered along the chain they refer to; changes in the protein carry UniProt numbers. Whole data set: some 16,000 sequences, median “ka relative to ugcaugu” near 0.0091, cut for the highest 2% near 0.032. What follows is part of a selection rich in the highest values, with near analogues and random picks from the rest.

T1: RBFOX1 RRM (Homo sapiens, UniProt Q9NWB1 109-208)
T1 sequence: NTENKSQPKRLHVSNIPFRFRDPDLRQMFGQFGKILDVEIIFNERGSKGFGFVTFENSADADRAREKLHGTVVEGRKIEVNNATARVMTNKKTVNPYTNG

B1: UAGCGUU (DNA:RNA)
RNA: GGGAGACCGGAAUUCAGAUUGUCCUAGCGUUUUAAAUCCCGUCGUAGCCACCA
DNA 1: CAATCTGAATTCCGGTCTCCC
DNA 2: TGGTGGCTACGACGGGATT
B2: UGACAAC (DNA:RNA)
RNA: B1 RNA with A26G, G27A, G29A, U30A, U31C
DNA 1: CAATCTGAATTCCGGTCTCCC
DNA 2: TGGTGGCTACGACGGGATT
B3: AACUUUA (DNA:RNA)
RNA: B1 RNA with U25A, G27C, C28U, G29U, U31A
DNA 1: CAATCTGAATTCCGGTCTCCC
DNA 2: TGGTGGCTACGACGGGATT
B4: UGAGUUG (DNA:RNA)
RNA: B1 RNA with A26G, G27A, C28G, G29U, U31G
DNA 1: CAATCTGAATTCCGGTCTCCC
DNA 2: TGGTGGCTACGACGGGATT
B5: UGAGGAG (DNA:RNA)
RNA: B1 RNA with A26G, G27A, C28G, U30A, U31G
DNA 1: CAATCTGAATTCCGGTCTCCC
DNA 2: TGGTGGCTACGACGGGATT
B6: UGCUGAG (DNA:RNA)
RNA: B1 RNA with A26G, G27C, C28U, U30A, U31G
DNA 1: CAATCTGAATTCCGGTCTCCC
DNA 2: TGGTGGCTACGACGGGATT
B7: GCUGUUG (DNA:RNA)
RNA: B1 RNA with U25G, A26C, G27U, C28G, G29U, U31G
DNA 1: CAATCTGAATTCCGGTCTCCC
DNA 2: TGGTGGCTACGACGGGATT
B8: GCUGUCG (DNA:RNA)
RNA: GGGAGACCGGAAUUCAGAUUGUCCGCUGUCGUUAAAUCCCGUCGUAGCCACCA
DNA 1: CAATCTGAATTCCGGTCTCCC
DNA 2: TGGTGGCTACGACGGGATT
B9: UGUGUGG (DNA:RNA)
RNA: B8 RNA with G25U, C26G, C30G
DNA 1: CAATCTGAATTCCGGTCTCCC
DNA 2: TGGTGGCTACGACGGGATT
B10: UGUUCGU (DNA:RNA)
RNA: B1 RNA with A26G, G27U, C28U, G29C, U30G
DNA 1: CAATCTGAATTCCGGTCTCCC
DNA 2: TGGTGGCTACGACGGGATT
B11: UGUGGUG (DNA:RNA)
RNA: B8 RNA with G25U, C26G, U29G, C30U
DNA 1: CAATCTGAATTCCGGTCTCCC
DNA 2: TGGTGGCTACGACGGGATT
B12: GCUGCUG (DNA:RNA)
RNA: B8 RNA with U29C, C30U
DNA 1: CAATCTGAATTCCGGTCTCCC
DNA 2: TGGTGGCTACGACGGGATT
B13: UGGUGUG (DNA:RNA)
RNA: B1 RNA with A26G, C28U, U31G
DNA 1: CAATCTGAATTCCGGTCTCCC
DNA 2: TGGTGGCTACGACGGGATT
B14: UGUCCGU (DNA:RNA)
RNA: B1 RNA with A26G, G27U, G29C, U30G
DNA 1: CAATCTGAATTCCGGTCTCCC
DNA 2: TGGTGGCTACGACGGGATT
B15: GUCCUGU (DNA:RNA)
RNA: B8 RNA with C26U, U27C, G28C, C30G, G31U
DNA 1: CAATCTGAATTCCGGTCTCCC
DNA 2: TGGTGGCTACGACGGGATT
B16: AUCUUGC (DNA:RNA)
RNA: B8 RNA with G25A, C26U, U27C, G28U, C30G, G31C
DNA 1: CAATCTGAATTCCGGTCTCCC
DNA 2: TGGTGGCTACGACGGGATT
B17: AUGACCA (DNA:RNA)
RNA: B8 RNA with G25A, C26U, U27G, G28A, U29C, G31A
DNA 1: CAATCTGAATTCCGGTCTCCC
DNA 2: TGGTGGCTACGACGGGATT
B18: CUAAUUG (DNA:RNA)
RNA: B8 RNA with G25C, C26U, U27A, G28A, C30U
DNA 1: CAATCTGAATTCCGGTCTCCC
DNA 2: TGGTGGCTACGACGGGATT
B19: GGCCUGU (DNA:RNA)
RNA: B8 RNA with C26G, U27C, G28C, C30G, G31U
DNA 1: CAATCTGAATTCCGGTCTCCC
DNA 2: TGGTGGCTACGACGGGATT
B20: GAUUAGC (DNA:RNA)
RNA: B8 RNA with C26A, G28U, U29A, C30G, G31C
DNA 1: CAATCTGAATTCCGGTCTCCC
DNA 2: TGGTGGCTACGACGGGATT
B21: UGCAACU (DNA:RNA)
RNA: B1 RNA with A26G, G27C, C28A, G29A, U30C
DNA 1: CAATCTGAATTCCGGTCTCCC
DNA 2: TGGTGGCTACGACGGGATT
B22: GGGCCGG (DNA:RNA)
RNA: B8 RNA with C26G, U27G, G28C, U29C, C30G
DNA 1: CAATCTGAATTCCGGTCTCCC
DNA 2: TGGTGGCTACGACGGGATT
B23: CGUCCUG (DNA:RNA)
RNA: B8 RNA with G25C, C26G, G28C, U29C, C30U
DNA 1: CAATCTGAATTCCGGTCTCCC
DNA 2: TGGTGGCTACGACGGGATT
B24: CUGUUGU (DNA:RNA)
RNA: B1 RNA with U25C, A26U, C28U, G29U, U30G
DNA 1: CAATCTGAATTCCGGTCTCCC
DNA 2: TGGTGGCTACGACGGGATT
B25: CCUGUGC (DNA:RNA)
RNA: B8 RNA with G25C, C30G, G31C
DNA 1: CAATCTGAATTCCGGTCTCCC
DNA 2: TGGTGGCTACGACGGGATT
B26: CGUUUGC (DNA:RNA)
RNA: B8 RNA with G25C, C26G, G28U, C30G, G31C
DNA 1: CAATCTGAATTCCGGTCTCCC
DNA 2: TGGTGGCTACGACGGGATT
B27: CUGUUUG (DNA:RNA)
RNA: B8 RNA with G25C, C26U, U27G, G28U, C30U
DNA 1: CAATCTGAATTCCGGTCTCCC
DNA 2: TGGTGGCTACGACGGGATT
B28: CGUGUGC (DNA:RNA)
RNA: B8 RNA with G25C, C26G, C30G, G31C
DNA 1: CAATCTGAATTCCGGTCTCCC
DNA 2: TGGTGGCTACGACGGGATT
B29: UGUUUUG (DNA:RNA)
RNA: B8 RNA with G25U, C26G, G28U, C30U
DNA 1: CAATCTGAATTCCGGTCTCCC
DNA 2: TGGTGGCTACGACGGGATT
B30: CGUUCUG (DNA:RNA)
RNA: B8 RNA with G25C, C26G, G28U, U29C, C30U
DNA 1: CAATCTGAATTCCGGTCTCCC
DNA 2: TGGTGGCTACGACGGGATT
B31: UGUUCUG (DNA:RNA)
RNA: B8 RNA with G25U, C26G, G28U, U29C, C30U
DNA 1: CAATCTGAATTCCGGTCTCCC
DNA 2: TGGTGGCTACGACGGGATT
B32: UGUGUGC (DNA:RNA)
RNA: B8 RNA with G25U, C26G, C30G, G31C
DNA 1: CAATCTGAATTCCGGTCTCCC
DNA 2: TGGTGGCTACGACGGGATT
B33: UGUUUGC (DNA:RNA)
RNA: B8 RNA with G25U, C26G, G28U, C30G, G31C
DNA 1: CAATCTGAATTCCGGTCTCCC
DNA 2: TGGTGGCTACGACGGGATT
B34: CUGUCGU (DNA:RNA)
RNA: B1 RNA with U25C, A26U, C28U, G29C, U30G
DNA 1: CAATCTGAATTCCGGTCTCCC
DNA 2: TGGTGGCTACGACGGGATT

target: T1, RBFOX1 RRM; assay: EMSA; HiTS-Eq, 1 nM pool, 10 min; buffer printed only for the single-RNA assays: 10 mM Tris pH 7.5, 150 mM NaCl, 3.4 mM EDTA, 0.001% NP-40, 30 C; settings: tags: His6 N-terminal (pET28a); label: 5' 32P
Method in brief: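 Purified wild-type or mutant RbFox RRM at increasing concentrations was equilibrated with 1 nM of 5′-radiolabelled RNA carrying 7 randomized nucleotides for 10 min in 50 µL. Unbound RNA was separated by 8% native PAGE and sequenced. Relative association constants came from read-count changes of each RNA species compared with the control reaction, normalised to the cognate motif.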

Binder	binding signal
B1	0.0117 KA relative to UGCAUGU
B2	0.00863 KA relative to UGCAUGU
B3	0.000524 KA relative to UGCAUGU
B4	0.0276 KA relative to UGCAUGU
B5	0.0109 KA relative to UGCAUGU
B6	0.0319 KA relative to UGCAUGU
B7	0.028 KA relative to UGCAUGU
B8	0.0197 KA relative to UGCAUGU
B9	0.0178 KA relative to UGCAUGU
B10	0.0328 KA relative to UGCAUGU
B11	0.0376 KA relative to UGCAUGU
B12	0.0323 KA relative to UGCAUGU
B13	0.029 KA relative to UGCAUGU
B14	0.0131 KA relative to UGCAUGU
B15	0.0155 KA relative to UGCAUGU
B16	0.0138 KA relative to UGCAUGU
B17	0.00337 KA relative to UGCAUGU

Binder	binding signal
B18	0.013 KA relative to UGCAUGU
B19	0.0238 KA relative to UGCAUGU
B20	0.0124 KA relative to UGCAUGU
B21	0.0132 KA relative to UGCAUGU
B22	0.0124 KA relative to UGCAUGU
B23	0.0127 KA relative to UGCAUGU
B24	0.0226 KA relative to UGCAUGU
B25	0.0232 KA relative to UGCAUGU
B26	0.019 KA relative to UGCAUGU
B27	0.0332 KA relative to UGCAUGU
B28	0.0146 KA relative to UGCAUGU
B29	0.0286 KA relative to UGCAUGU
B30	0.0207 KA relative to UGCAUGU
B31	0.0328 KA relative to UGCAUGU
B32	0.0333 KA relative to UGCAUGU
B33	0.0351 KA relative to UGCAUGU
B34	0.0193 KA relative to UGCAUGU
